Screening data as filed in PubChem.
The list is not random: actives were taken first. Their share in the collection is about 21%.
Pf growth 48h = inhibits P. falciparum growth in the first generation, 48 h | P. falciparum luciferase growth in erythrocytes, 48 h | AID 504832 | hit rate 5.9% among 310,000 | Potency, µM (top dose mostly 28.7 µM), without a hit: at the top dose activity change, negative = inhibition, usual class: inhibitors; further: potency means the concentration at half of the fitted maximal effect; on the % scale 0 is the no-effect control and ±100 the full control effect
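In quantitative HTS format, infected erythrocytes bearing luciferase-reporter parasites were treated for a single generation at 37 C. Luminescence after adding detection reagent served as the growth measure.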
Pf growth 96h = P. falciparum growth inhibition at 96 hour, primary screen for plastid delayed-death inhibitors; Potency, µM (series often up to 28.7 µM), without a hit: at the highest dose activity change, negative = inhibition, hits mostly inhibitors; hit rate 6.9% among 320,000; P. falciparum luciferase reporter growth, 96 h; further: potency means the concentration at half of the fitted maximal effect; on the % scale 0 is the no-effect control and ±100 the full control effect
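P. falciparum expressing integrated firefly luciferase grown in erythrocytes (2% hematocrit, 0.05% parasitemia final) with compounds for 96 hours at 37 C, 5% CO2. Growth inhibition read as loss of luminescence after adding luciferase detection reagent.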
Shiga inhibitor = blocks Shiga toxin action in Vero cells. AID 2315. inhibition, % at 38.7 µM. Vero cells, Shiga toxin protein synthesis inhibition reporter. hit rate 9.2% among 290,000; in the data active means inhibition mostly above about 28%, no sharp cut-off; inactive means mostly below about 43%; further: 0% is about no effect
Cycloheximide cs = counter-screen hit for Shiga toxin inhibitors, cycloheximide; hit rate 12% among 300,000; max response, %; AID 2314; cell reporter, cycloheximide protein synthesis inhibition counterscreen; in the data active means max response mostly above about 13%, no sharp cut-off; inactive means mostly below about 14%; further: read at 38.3 µM for the half of the compounds with a filed dose; 0% is about no effect
Active calls of the source: *; ? = inconclusive; . = not tested or not shown. Unless noted, the call rests on the fitted dose curve; in most records, active means well fitted inhibition curve with a large enough effect; inconclusive means small, poorly fitted or top-dose-only effect, or another doubt; inactive means no such curve, though single readings can be large or run the other way.

SMILES | Pf growth 48h | Pf growth 96h | Shiga inhibitor | Cycloheximide cs
CCn1c(/C=C/Nc2ccccc2)[n+](CC)c2ccc(Cl)cc21 | ? | 8.28µM* | -4.3 | -4.2
N#Cc1nc(-c2ccc(Cl)cc2)oc1NCc1ccco1 | 26.1% | . | 91.0* | 27.8*
O=c1oc(-c2ccccc2NS(=O)(=O)c2ccc(F)cc2)nc2ccccc12 | 48.3% | 36.1% | -6.3 | -2.6
Cc1ccc(CNC(=O)NCc2ccccc2)cc1 | 110.0% | 65.3% | 149.0* | 25.7*
COc1cc(Cl)c(C)cc1NC(=O)COC(=O)c1ccc(CN2CCCC2=O)cc1 | -12.6% | -18.1% | . | .
Cc1ccc2c(c1)cc1c(=O)[nH]ncn12 | 52.5% | 53.3% | 87.8* | 8.3
Cc1ccccc1N1CCN(C2=NC(=O)/C(=C\c3cccs3)S2)CC1 | ? | 10.4µM* | 104.0* | 77.6*
Cc1cccc(N2CCN(C(=O)c3ccc4c(c3)NC(=O)C(CSCc3cccc(F)c3)N4)CC2)c1C (configuration not stated) | ? | ? | -9.1 | -4.1
CC(C)N1CCN(Cc2cc3ccccc3[nH]2)CC1CCO (configuration not stated) | 2.7% | -7.0% | -4.6 | -2.4
Cc1nc2oc3ccc(Cl)cc3c(=O)c2cc1C(=O)O | 51.9% | 61.2% | -3.4 | -3.1
CCCN1CCCc2cc(CN)ccc21 | 1.65µM* | 42.7% | -13.3 | -6.0
CCOc1ccccc1/C=C(/NC(=O)c1ccccc1)C(=O)N(CC)CC | -29.6% | ? | -1.6 | 0.8
O=C1CC(c2ccccc2)CC(O)=C1C=NC1CCCC1 (configuration not stated) | ? | -6.1% | -3.8 | -0.9
CCCS(=O)(=O)c1nc(S(=O)(=O)c2ccc(C)cc2)c(N2CC(C)OC(C)C2)s1 (configuration not stated) | ? | 73.5% | -11.7 | 1.5
CCCN1C(=O)SC(CC(=O)Nc2ccc(C)cc2)C1=O (configuration not stated) | -12.2% | ? | 26.2 | 9.6
O=C(NCCN1CCOCC1)c1cc(Cl)ccc1Cl | 3.6% | ? | -15.2 | -2.2
CC(=O)NC(NC(=S)Nc1ccc(N=Nc2ccccc2)cc1)C(Cl)(Cl)Cl (configuration not stated) | 11.7µM* | 182.7% | 70.6* | 59.8*
COc1cccc(-c2cc(C(=O)Nc3cccnc3Cl)no2)c1 | 29.4% | 21.9% | 10.2 | 10.4
CCOC(=O)c1sc(NC(=O)Cc2c(F)cccc2Cl)nc1C | ? | 3.4% | 75.0* | 29.6*
CC(=O)c1cccc(NC(=S)N2CCN(c3ccccn3)CC2)c1 | -0.7% | -19.8% | 3.1 | 9.6
CC(=O)Nc1ccc(Nc2nnc(-c3ccc(C)c(S(=O)(=O)NCC4CCCO4)c3)c3ccccc23)cc1 (configuration not stated) | 1.04µM* | 1.17µM* | -10.6 | -1.9
Cc1cc(C)n2nc(C(=O)OCC(=O)NCc3ccccc3)nc2n1 | -8.9% | -23.2% | . | .
O=C(c1cc2c(=O)n3ccccc3nc2s1)N1CCOCC1 | 111.2% | 5.22µM* | 38.5* | 22.4*
COc1ccc(-c2nnc(SCC(=O)NC3CC3)o2)cc1 | 60.5% | 5.3% | . | .
CCOC(=O)c1cnc2c(C(F)(F)F)cccc2c1NCCCN1CCOCC1 | 5.22µM* | 221.7% | -14.3 | -2.6
SMILES | Pf growth 48h | Pf growth 96h | Shiga inhibitor | Cycloheximide cs
O=C1N=c2ccccc2=C1c1sc(Nc2cccc(O)c2)nc1O | 125.0% | ? | 47.6* | 44.3*
COC(=O)c1ccc(Cn2nc([N+](=O)[O-])c(Br)c2C)cc1 | ? | -4.1% | -10.8 | -1.0
Cc1ccc(C)c(OCCC(=O)Nc2ccc(S(=O)(=O)N3CCCC3)cc2)c1 | ? | 9.28µM* | . | .
OC(C#CCN1CCCC1)(c1ccccc1)c1ccccc1 | ? | 9.53µM* | -5.2 | -1.9
COc1ccc(NC(=O)C2CCCN(S(=O)(=O)c3ccc4c(c3)CC(C)N4C(C)=O)C2)cc1 (configuration not stated) | 13.1µM* | -14.6% | -4.3 | 7.4
Cc1ccc(NC(=S)N(CCN2CCOCC2)Cc2ccccc2F)cc1Cl | 11.7µM* | ? | 10.7 | 3.0
COc1ccc(C2C3C=CCC(c4cccc(/C=C/c5ccccc5)c4)C3C(=O)N2Cc2ccccc2)cc1Cl (configuration not stated) | . | . | 35.9* | 36.3*
Cc1ccc(S(=O)(=O)c2nc(S(C)(=O)=O)sc2N2CCC(C(N)=O)CC2)cc1 | ? | 8.28µM* | 16.2 | -1.7
CCCCn1cnc2cc(NCc3cccc(OC)c3O)ccc21 | 11.5% | -16.8% | 103.1* | 18.8*
CCOc1cccc(=NC2CCCCC2)c2c(C)n(C)c(C)c12 | 1.85µM* | ? | 12.9 | 1.9
O=C(CCNC(=O)C1CCN(S(=O)(=O)c2ccccc2)CC1)Nc1cccc(C(F)(F)F)c1 | -0.4% | -29.6% | 19.6 | 16.2*
O=c1c2sc3ccccc3c2[nH]c(=S)n1CCN1CCOCC1 | 10.5% | -0.4% | 39.2 | 2.9
CCn1c(CCc2ccccc2)n[nH]c1=S | 0.0% | 10.4µM* | 12.5 | -2.2
C[C@H](NC(=O)c1ccccc1Cl)C(=O)OCC(=O)N1CC2(C)CC1CC(C)(C)C2 (some centres not stated) | 15.5% | 8.7% | 8.2 | 12.1*
O=C(Cc1ccccc1[N+](=O)[O-])NCCSCc1c(F)cccc1Cl | -9.1% | -3.8% | 40.4 | 40.4*
Cc1cc(OCC(=O)NNC(=O)c2cccs2)ccc1Br | 27.9% | ? | 13.0 | -3.0
CCOc1cc(N2CCOCC2)c(OCC)cc1NC(=O)c1cc(C)cc(C)c1 | 13.1µM* | ? | -9.8 | 1.0
COC(=O)c1cccc(NC(=O)CSCc2ccccc2)c1 | -6.9% | ? | 16.2 | 19.0*
CCOC(=O)c1[nH]c(C)c(CN(C(C)=O)c2ccc(OCC)cc2)c1C | ? | 33.9% | -14.9 | -1.1
CCOC(=O)N1CCC(NC(=O)CS(=O)Cc2nc(-c3ccccc3C)oc2C)CC1 (configuration not stated) | -7.4% | 36.6% | 8.7 | -2.0
Nc1ncc(S(=O)(=O)c2ccc(Cl)cc2)c(N)n1 | 25.7% | 6.1% | 1.8 | 0.7
COc1ccc(CNC(=O)c2ccc(-c3ccccc3)cc2)cc1 | 11.5% | 51.8% | 79.3* | 45.1*
CCOC(=O)/C(=N\Nc1ccc(Cl)cc1)Sc1nnc(-c2ccc(OC)cc2)n1C | 1.6% | ? | 11.6 | -0.8
CCn1c(=O)cc(SCC(=O)Nc2ccc3c(c2)OCCO3)c2ccccc21 | 82.6% | . | -13.2 | 14.8
CCOc1ccc(N(CC(=O)Nc2ccccc2OCC)S(=O)(=O)c2c(C)noc2C)cc1 | ? | 11.7µM* | 15.8 | -1.3
SMILES | Pf growth 48h | Pf growth 96h | Shiga inhibitor | Cycloheximide cs
Cc1cccc(-n2c(=O)c3c4c(sc3n3c(=S)[nH]nc23)CCC4)c1 | -2.6% | 38.3% | 2.0 | 10.4
FC(F)(F)c1ccccc1NC(=S)Nc1ccccc1 | 7.3% | 1.47µM* | -5.6 | -2.1
O=C(Nc1ccccc1C(=O)N1CCCCC1)c1cccc(S(=O)(=O)N2CCOCC2)c1 | -15.2% | 35.1% | -8.5 | 1.8
O=C(CCN1C(=O)S/C(=C\C=C\c2ccccc2)C1=O)Nc1ccc(O)cc1 | 65.5% | 57.8% | 52.1* | 32.4*
COc1ccc(C)cc1NC(=O)c1nnn(Cc2cccc(C(F)(F)F)c2)c1N | -2.2% | 13.1µM* | 5.7 | -0.5
CCN(C(=O)CSc1ncccn1)C1CCS(=O)(=O)C1 (configuration not stated) | 87.0% | 34.2% | -4.7 | 0.4
COc1cc(C(=O)NC2=NCCS2)cc(OC)c1OC | . | -3.7% | 13.9 | -2.7
Cc1cc(CC(C)C)n(-c2nc3ccccc3c(=O)n2OCC(N)=O)n1 | -19.9% | ? | 104.2* | 25.7*
